Assay results taken from PubChem BioAssay AID743100 (Vanderbilt Specialized Chemistry Center, 2013).
A number with no mark means an inactive call. The source made the active and inactive calls.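 Rule for the calls: active = calcium response above 60% of the acetylcholine maximum at human M5, as a positive modulator; inactive = the rest.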

target: Muscarinic acetylcholine receptor M5 (Homo sapiens) (UniProt P08912); assay: potentiators of ACh response at human M5 – cell-based, single concentration, CHO-K1 hM5, calcium flux (AID 743100); settings: CHO-K1 hM5, Fluo-4 calcium flux, ACh EC20, hits give high values; at 10 µM unless noted
Sequence (P08912 whole entry, looked up): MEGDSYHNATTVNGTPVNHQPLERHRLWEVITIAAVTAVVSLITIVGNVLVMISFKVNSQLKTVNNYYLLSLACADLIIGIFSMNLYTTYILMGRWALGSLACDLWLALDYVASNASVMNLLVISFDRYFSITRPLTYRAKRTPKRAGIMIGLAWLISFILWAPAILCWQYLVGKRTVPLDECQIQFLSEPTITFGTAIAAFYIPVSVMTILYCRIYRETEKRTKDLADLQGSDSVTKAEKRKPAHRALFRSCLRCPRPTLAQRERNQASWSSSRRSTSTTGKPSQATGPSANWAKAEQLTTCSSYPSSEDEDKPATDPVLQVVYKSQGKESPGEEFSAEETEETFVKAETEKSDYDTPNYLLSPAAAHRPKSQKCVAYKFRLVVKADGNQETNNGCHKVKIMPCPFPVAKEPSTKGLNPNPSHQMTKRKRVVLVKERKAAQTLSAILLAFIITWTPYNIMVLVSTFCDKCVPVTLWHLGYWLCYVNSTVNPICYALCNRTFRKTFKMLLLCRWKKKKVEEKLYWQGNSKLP

| Compound | % ACh max response |
| --- | --- |
| CCN(Cc1ccccc1)C(=O)C1CCN(S(=O)(=O)c2ccccc2F)CC1 | 38.4% [at 30 µM] |
| CCN(Cc1ccccc1)C(=O)C1CCN(S(=O)(=O)c2ccncc2)CC1 | 24.6% (active) |
| CCN(C(=O)C1CCN(S(=O)(=O)c2ccc3c(c2)CCC3)CC1)[C@H](C)c1ccccc1 | 91.5% (active) |
| CCN(Cc1ccccc1)C(=O)C1CCN(S(=O)(=O)c2cccc3nsnc23)CC1 | 40.8% [at 30 µM] |
| CCN(Cc1ccccc1)C(=O)C1CCN(S(=O)(=O)c2ccc3c(c2)OCO3)CC1 | 62.9% (active) |
| CCN(Cc1ccccc1)C(=O)C1CCN(S(=O)(=O)c2cnc[nH]2)CC1 | 33.7% [at 30 µM] |
| [2H]C([2H])(C)N(C(=O)C1CCN(S(=O)(=O)c2ccc3cn[nH]c3c2)CC1)[C@H](C)c1ccccc1 | 94.6% (active) |
| CCN(Cc1ccc(C(F)(F)F)cc1)C(=O)C1CCN(S(=O)(=O)c2ccc3cn[nH]c3c2)CC1 | 24.2% |
| CC(=O)N(Cc1ccccc1)CC1CCN(S(=O)(=O)c2ccc(OC(F)(F)F)cc2)CC1 | 6.72% |
| CCN(Cc1ccccc1)C(=O)C1CCN(S(=O)(=O)c2ccc3nsnc3c2)CC1 | 77.9% [at 30 µM] (active) |
| CCN(Cc1ccc(C#N)cc1)C(=O)C1CCN(S(=O)(=O)c2ccc3cn[nH]c3c2)CC1 | 8.37% |
| CC1c2ccccc2CCN1C(=O)C1CCN(S(=O)(=O)c2ccc3[nH]ncc3c2)CC1 (stereo unspecified) | 40.4% |
| CCN(Cc1cccc(F)c1)C(=O)C1CCN(S(=O)(=O)c2ccc3cn[nH]c3c2)CC1 | 84.8% (active) |
| CCN(CC1CCN(S(=O)(=O)c2ccc3c(c2)OCCO3)CC1)C(=O)c1ccccc1 | 11.3% |
| CC(=O)N(Cc1ccccc1)CC1CCN(S(=O)(=O)c2ccc3c(c2)OCCO3)CC1 | 7.56% |
| CCN(Cc1ccccc1C#N)C(=O)C1CCN(S(=O)(=O)c2ccc3cn[nH]c3c2)CC1 | 36.8% |
| CCN(Cc1ccccn1)C(=O)C1CCN(S(=O)(=O)c2ccc3cn[nH]c3c2)CC1 | 35.1% |
| CCN(CC1CCN(S(=O)(=O)c2cccc(OC)c2)CC1)C(=O)c1ccccc1 | 15.2% |
| CCN(Cc1ccccc1C(F)(F)F)C(=O)C1CCN(S(=O)(=O)c2ccc(-n3cccn3)cc2)CC1 | 81.9% (active) |
| CC(=O)N(Cc1ccccc1)CC1CCN(S(=O)(=O)c2ccc3occc3c2)CC1 | 8.25% |
| CCN(Cc1ccccc1)C(=O)C1CCN(S(=O)(=O)c2ccc3c(c2)OCCO3)CC1 | 72.2% [at 30 µM] (active) |
